Assay [1] in a line: qHTS assay to identify small molecule agonists of the progesterone receptor (PR) signaling pathway - cell viability counter screen (AID 1346799; calls by dose curve; further: nearly all actives have a fitted effect of over 45% in size; further: potency means the concentration at half of the fitted maximal effect). Summed up: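 Luminescence from CellTiter-Glo, added after the beta-lactamase FRET read in the same wells, gave cytotoxicity in PR-UAS-bla HEK293T cells treated with compounds for 16 hr at 37C.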
Assay [2] can be described thus: qHTS assay to identify small molecule agonists of the TGF-beta/Smad signaling pathway - cell viability counter screen (AID 1346829). Further: nearly all actives have a fitted effect of over 45% in size. Further: potency means the concentration at half of the fitted maximal effect. The method, boiled down: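 Cytotoxicity counter screen: CellTiter-Glo luminescence (30 min, room temperature) measured in the SBE-bla HEK 293T reporter wells after 5 hr compound treatment at 37 C and the 2 hr substrate step.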
Background: In qHTS, concentration-response curves come from the screen itself.

A short description of assay [3]: qHTS assay to identify small molecule agonists of the TGF-beta/Smad signaling pathway (AID 1346859; active means well fitted activation curve with a large enough effect in the signal ratio in the repeat runs, not every such curve was filed as active; the % refers to the signal ratio; further: series mostly up to about 77 µM). Summed up:
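SBE-bla HEK 293T, 4,000 cells/well, plated o/n; cpd in DMSO, 5 hr, 37 C/5% CO2; B/G FRET substrate 2 hr RT; ex 405, em 460/530 nm.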

For assay [4], the target named is Thyrotropin-releasing hormone receptor (Homo sapiens) (UniProt P34981). Nature of the assay: qHTS assay to identify small molecule antagonists of the thyrotropin-releasing hormone receptor (TRHR) signaling pathway (AID 1346877; active means well fitted inhibition curve with a large enough effect in the repeat runs, not every such curve was filed as active; further: series mostly up to about 51 µM). The method, boiled down: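 HEK293/TRHR cells, 18 h, 37 °C; Ca2+ dye 2 h; cpd 5 min RT; TRH 1 nM final; fluorescence read 3 min, 1 s intervals; 15 concs, triplicate.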
Sequence of Thyrotropin-releasing hormone receptor (Homo sapiens) (P34981 whole entry, looked up): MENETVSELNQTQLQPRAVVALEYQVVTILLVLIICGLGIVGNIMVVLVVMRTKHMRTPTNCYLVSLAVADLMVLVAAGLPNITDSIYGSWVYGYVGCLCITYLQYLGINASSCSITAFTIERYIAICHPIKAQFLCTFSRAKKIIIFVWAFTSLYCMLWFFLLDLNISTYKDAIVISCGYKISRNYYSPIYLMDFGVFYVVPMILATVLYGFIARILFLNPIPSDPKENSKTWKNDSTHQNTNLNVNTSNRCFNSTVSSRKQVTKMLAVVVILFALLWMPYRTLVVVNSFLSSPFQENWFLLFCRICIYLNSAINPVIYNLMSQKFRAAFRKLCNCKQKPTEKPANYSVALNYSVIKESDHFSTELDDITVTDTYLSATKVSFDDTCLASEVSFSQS

For assay [5] the target is unchanged. The assay is described as follows: qHTS assay to identify small molecule agonists of the thyrotropin-releasing hormone receptor (TRHR) signaling pathway (AID 1346891; calls by dose curve; further: series mostly up to about 58 µM). Summed up:
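Intracellular calcium rise, read as fluorescence every second for 3 min, served as the agonist signal in dye-loaded HEK293 cells expressing TRHR; each compound ran at 15 concentrations in triplicate.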

The nature of assay [6]: Human pregnane X receptor (PXR) small molecule agonists, qHTS cell viability counter screen (AID 1346977). Further: potency means the concentration at half of the fitted maximal effect; nearly all actives have a fitted effect of over 50% in size. Summed up: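 PXR-Luc HepG2, 2,000 cells/well, 5% charcoal-stripped FBS; 5hr settle; cpd 24hr, 37C/5% CO2; CellTiter-Fluor at 23hr, read 1hr later (fluorescence).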
The nature of assay [7]: Caspase-3/7 induction in HepG2 cells by small molecules, qHTS assay (AID 1346978). Further: nearly all actives have a fitted effect of over 15% in size. Further: potency means the concentration at half of the fitted maximal effect. Summed up:
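Caspase-3/7 induction was measured by Caspase-Glo 3/7 luminescence (30 min, room temperature) after a 17 hr compound exposure of wild-type HepG2 cells seeded at 2,000 per well and pre-incubated 5 hr.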

The nature of assay [8]: Caspase-3/7 induction in CHO-K1 cells by small molecules, qHTS assay (AID 1346980). Further: nearly all actives have a fitted effect of over 15% in size. The method, boiled down:
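Luminescent Caspase-Glo 3/7 read (30min, room temperature) quantified apoptosis induction. Cells were wild-type CHO-K1, treated with compound for 17hr at 37 C and 5% CO2.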

A short description of assay [9]: Caspase-3/7 induction in HepG2 cells by small molecules, qHTS cell viability counter screen (AID 1346981). Further: nearly all actives have a fitted effect of over 30% in size. Further: potency means the concentration at half of the fitted maximal effect. Summed up: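 Fluorescence read-out of live-cell protease activity (CellTiter-Fluor) after 1 hr with reagent. This was measured in the same wells as the caspase-3/7 luminescence, on HepG2 cells exposed to DMSO-dissolved compounds for 16 hr at 37 C.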
Assay [10] addresses Cytochrome P450 2D6 (Homo sapiens) (UniProt P10635). The assay is described as follows: Cytochrome P450 Family 2 Subfamily D Member 6 (CYP2D6) small molecule antagonists: luciferase reporter qHTS assay (AID 1671196). Further: nearly all actives have a fitted effect of over 50% in size. Further: potency means the concentration at half of the fitted maximal effect. Summed up: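 Luminogenic proluciferin substrate, CYP2D6 enzyme; 10 min RT preincubation with compound, NADPH regeneration system added, 1 h RT. Stop/detection reagent, 20 min RT, luminescence read (RLU). Signal proportional to CYP activity.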

Assay [11] concerns the target Cytochrome P450 2C19 (Homo sapiens) (UniProt P33261). Nature of the assay: Cytochrome P450 Family 2 Subfamily C Member 19 (CYP2C19) small molecule antagonists: luciferase reporter qHTS assay (AID 1671197). Further: nearly all actives have a fitted effect of over 65% in size. Further: potency means the concentration at half of the fitted maximal effect. The method, boiled down:
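Luminescent readout of CYP2C19 activity: luciferin product detected 20 min after adding detection reagent. Before that, compound and enzyme-substrate mix preincubated 10 min at room temperature; NADPH-regenerating system started a 1 h, 37C reaction. Ketoconazole as positive control.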
(In general: In a reporter assay the amount or activity of a reporter protein is the signal.)

Assay [12] has as its target Cytochrome P450 2C9 (Homo sapiens) (UniProt P11712). The assay is described as follows: Cytochrome P450 Family 2 Subfamily C Member 9 (CYP2C9) small molecule antagonists: luciferase reporter qHTS assay (AID 1671198). Further: nearly all actives have a fitted effect of over 50% in size. Further: potency means the concentration at half of the fitted maximal effect. Summed up:
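Enzyme-substrate mix preincubated with compound 10 min at room temperature; reaction started with NADPH regeneration solution, 1 h 37C. Luminescent luciferin product read after 20 min detection reagent.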

Assay [13] can be described thus: qHTS assay to identify small molecule antagonists of the progesterone receptor (PR) signaling pathway - cell viability counter screen (AID 1346798). Further: nearly all actives have a fitted effect of over 50% in size. Further: potency means the concentration at half of the fitted maximal effect. The method, boiled down:
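HEK293T PR-UAS-bla, 2% charcoal-stripped FBS; 4 hr pre-plate; cpd + R5020, 16 h 37C; LiveBLAzer read first; then CellTiter-Glo 30 min RT, luminescence.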

Assay [14] in a line: qHTS assay to identify small molecule antagonists of the TGF-beta/Smad signaling pathway - cell viability counter screen (AID 1346824). Further: nearly all actives have a fitted effect of over 50% in size. Further: potency means the concentration at half of the fitted maximal effect. The method, boiled down:
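Cytotoxicity counter-screen run in the same wells as the beta-lactamase Smad reporter read: CellTiter-Glo luminescence after 30 min at room temperature. HEK 293T SBE-bla cells had 5 hr compound exposure at 37 C with TGF-beta1 (0.25 ng/mL stock).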

Assay [15] in a line: Caspase-3/7 induction in CHO-K1 cells by small molecules, qHTS cell viability counter screen (AID 1346979). Further: nearly all actives have a fitted effect of over 35% in size. Further: potency means the concentration at half of the fitted maximal effect. Summed up:
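Cells (CHO-K1, wild type) are plated at 1,500 per well and incubated 5hr. Test compounds in DMSO are then pinned in, followed by 16hr at 37C and 5% CO2. Viability is read by CellTiter-Fluor fluorescence after 1hr.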

Assay [16] addresses Nuclear receptor subfamily 1 group I member 2 (Homo sapiens) (UniProt O75469). Nature of the assay: Human pregnane X receptor (PXR) small molecule agonists, qHTS assay (AID 1346982). Further: nearly all actives have a fitted effect of over 35% in size. Further: potency means the concentration at half of the fitted maximal effect. Summed up: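 HepG2 PXR-Luc reporter line, 5% charcoal-stripped FBS; 5 hr pre-incubation, compound (DMSO) 24 hr at 37 C/5% CO2; ONE-Glo 30 min RT; luminescence read-out.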

Values joined by “and” are separate entries in the source; they are usually repeats but may differ in a detail not shown here. Identical values can stand only once. Results filed as inconclusive are left out. More than one record can exist for a structure, and the calls need not agree. Active and inactive are the calls of the source. Unless noted, the call rests on the fitted dose curve; in most records, active means well fitted curve in the direction sought with a large enough effect in the repeat runs; inconclusive means weak or mixed curves; inactive means no such curve, though single readings can be large; an effect the other way counts as inactive or inconclusive.

Sequence of Cytochrome P450 2D6 (Homo sapiens) (P10635 whole entry, looked up): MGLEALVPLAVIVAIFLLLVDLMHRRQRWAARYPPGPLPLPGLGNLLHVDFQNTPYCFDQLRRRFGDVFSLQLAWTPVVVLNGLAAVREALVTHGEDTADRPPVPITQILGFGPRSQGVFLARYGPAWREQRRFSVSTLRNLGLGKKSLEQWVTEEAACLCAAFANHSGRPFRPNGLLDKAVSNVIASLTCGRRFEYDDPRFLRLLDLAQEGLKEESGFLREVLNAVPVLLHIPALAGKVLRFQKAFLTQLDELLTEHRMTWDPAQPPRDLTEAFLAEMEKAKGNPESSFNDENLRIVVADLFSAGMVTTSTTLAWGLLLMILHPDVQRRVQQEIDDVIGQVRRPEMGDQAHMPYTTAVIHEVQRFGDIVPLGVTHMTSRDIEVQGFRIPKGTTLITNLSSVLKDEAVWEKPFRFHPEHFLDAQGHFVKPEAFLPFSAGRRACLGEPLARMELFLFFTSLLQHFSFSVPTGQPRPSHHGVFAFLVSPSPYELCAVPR
Sequence of Cytochrome P450 2C9 (Homo sapiens) (P11712 whole entry, looked up): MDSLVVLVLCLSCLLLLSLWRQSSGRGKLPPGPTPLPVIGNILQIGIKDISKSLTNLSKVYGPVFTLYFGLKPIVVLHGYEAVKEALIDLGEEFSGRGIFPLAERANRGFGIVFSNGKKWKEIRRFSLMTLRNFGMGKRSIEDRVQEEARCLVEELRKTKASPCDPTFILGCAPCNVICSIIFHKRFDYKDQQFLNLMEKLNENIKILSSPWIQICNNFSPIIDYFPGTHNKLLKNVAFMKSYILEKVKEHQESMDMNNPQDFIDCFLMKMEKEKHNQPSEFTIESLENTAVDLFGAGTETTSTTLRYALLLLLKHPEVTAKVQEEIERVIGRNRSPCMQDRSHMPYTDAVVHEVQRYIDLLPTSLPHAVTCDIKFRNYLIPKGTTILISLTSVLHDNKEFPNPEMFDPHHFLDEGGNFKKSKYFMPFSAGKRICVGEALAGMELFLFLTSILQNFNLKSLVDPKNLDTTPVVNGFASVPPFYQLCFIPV
Sequence of Nuclear receptor subfamily 1 group I member 2 (Homo sapiens) (O75469 whole entry, looked up): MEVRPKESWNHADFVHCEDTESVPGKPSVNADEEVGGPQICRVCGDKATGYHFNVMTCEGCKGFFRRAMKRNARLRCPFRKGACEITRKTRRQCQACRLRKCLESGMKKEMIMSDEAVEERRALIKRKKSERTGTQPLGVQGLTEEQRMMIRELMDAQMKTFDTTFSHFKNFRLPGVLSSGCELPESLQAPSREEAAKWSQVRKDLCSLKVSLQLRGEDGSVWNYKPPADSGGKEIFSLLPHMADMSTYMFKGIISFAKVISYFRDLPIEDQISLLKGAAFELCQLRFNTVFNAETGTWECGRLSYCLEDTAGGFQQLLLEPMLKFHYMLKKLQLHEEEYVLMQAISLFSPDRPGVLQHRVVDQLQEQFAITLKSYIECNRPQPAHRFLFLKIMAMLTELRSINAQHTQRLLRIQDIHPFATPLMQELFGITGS
Sequence of Cytochrome P450 2C19 (Homo sapiens) (P33261 whole entry, looked up): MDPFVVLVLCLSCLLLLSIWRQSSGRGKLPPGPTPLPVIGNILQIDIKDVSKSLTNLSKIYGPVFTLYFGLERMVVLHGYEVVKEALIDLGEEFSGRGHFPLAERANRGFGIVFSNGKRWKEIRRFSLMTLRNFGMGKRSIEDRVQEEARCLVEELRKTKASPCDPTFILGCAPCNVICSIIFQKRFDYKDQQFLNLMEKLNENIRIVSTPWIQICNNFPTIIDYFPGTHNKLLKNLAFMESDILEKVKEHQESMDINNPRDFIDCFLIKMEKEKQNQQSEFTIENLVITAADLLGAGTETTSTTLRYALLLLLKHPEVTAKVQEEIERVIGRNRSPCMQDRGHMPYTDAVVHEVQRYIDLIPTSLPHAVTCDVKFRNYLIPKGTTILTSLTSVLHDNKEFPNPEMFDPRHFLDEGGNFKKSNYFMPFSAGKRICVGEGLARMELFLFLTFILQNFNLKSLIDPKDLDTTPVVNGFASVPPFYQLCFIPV

With `CC1=CC(=O)c2ccccc2C1=O`, the Potency result in assay [1], in assay [4], in assay [5], in assay [7] and in [8] was “inactive” in each case. Moreover, the Potency in assay [2] was 54.9 µM (active); in assay [6] it was 43.3 µM (active); in assay [9], 68.6 µM (active) and inactive; in assay [10], 31.7 µM (active); in [11] it was 14.2 µM (active) and 15.5 µM (active); in assay [12], 22.4 µM (active) and 13.8 µM (active). The molecule was called inactive in assay [3].
Turning to `Cc1ccc(S(=O)(=O)Oc2ccc(N=Nc3ccc(-c4ccc(N=Nc5c(O)ccc6cc(S(=O)(=O)O)cc(S(=O)(=O)O)c56)c(C)c4)cc3C)cc2)cc1`, the Potency result in assay [13], in [1], in assay [2], in assay [7] and in assay [8] was “inactive” each time. The outcome in assay [3] was inactive. Besides, the Potency in assay [9] was 19.4 µM (active) and 15.9 µM (active); in [10], 40.1 µM (active) and 26 µM (active); in [11] it was 28.4 µM (active) and 51.9 µM (active); in [12], 35.7 µM (active) and 26 µM (active).
As for `CC[C@]1(O)C[C@@H]2CN(CCc3c([nH]c4ccccc34)[C@@](C(=O)OC)(c3cc4c(cc3OC)N(C)[C@H]3[C@@](O)(C(=O)OC)[C@H](OC(C)=O)[C@]5(CC)C=CCN6CC[C@]43[C@@H]65)C2)C1`, the Potency result in assay [14], in [2], in assay [4], in [5], in assay [7] and in assay [8] was “inactive” each time. Besides, the call in [3] was inactive. In addition, the Potency in assay [6] was 15 µM (active) and 26.6 µM (active); in assay [15], 1.33 µM (active) and 119 nM (active); in assay [9] it was 29.8 µM (active).
Take `OCCOCCN1CCN(C(c2ccccc2)c2ccc(Cl)cc2)CC1` (centres undefined): the Potency in [1] is 33.9 µM (active); in [6] it was 24 µM (active); in assay [7], 53.8 µM (active) and inactive; in assay [9] it was 21.4 µM (active) and inactive; in [16], 8.52 µM (active) and inactive. Also, the Potency entry in assay [14], in [2], in assay [4], in assay [5] and in [8] was “inactive” in each case. Also, the call in [3] was inactive.
With `c1ccc2c(c1)-c1cccc3c1c-2cc1ccccc13`, the Potency entry in [13], in [1], in assay [2], in [7], in [8] and in assay [9] was “inactive” throughout. Moreover, the Potency entry in assay [12] was “inactive”. The Potency is 47.4 µM (active) in assay [15]; 27.6 µM (active) and inactive in assay [10].
Regarding `O=C(O)c1cc(Cl)cc(Cl)c1`, the Potency entry in [1], in assay [14], in assay [2], in assay [4], in assay [5] and in assay [7] was “inactive” in each case. For the same molecule, the Potency result in assay [15], in assay [8], in [9] and in assay [11] was “inactive” in each case. The call in [3] was inactive. Further, the Potency in assay [10] was 35.4 µM (active).
On to `Cc1cc(OCCOCC[N+](C)(C)Cc2ccccc2)ccc1C(C)(C)CC(C)(C)C`, for which the Potency in assay [13] was 54.2 µM (active) and 26.6 µM (active); in assay [1], 27.1 µM (active) and 13.3 µM (active); in assay [14] it was 43.4 µM (active) and 23.9 µM (active); in assay [2] it was 43.4 µM (active) and 23.9 µM (active); in assay [15], 43 µM (active); in [9], 54.2 µM (active). The Potency in assay [10] is 17.7 µM (active) and 13.8 µM (active); in [11], 39.7 µM (active); in assay [12], 62.9 µM (active). The result in [3] was inactive. The Potency result in [4], in [5] and in assay [8] was “inactive” in each case.
As to `CCCCCCCCCCCC[N+](C)(C)C`, the Potency result in assay [14], in assay [2], in assay [4], in [5], in assay [7] and in assay [8] was “inactive” each time. Besides, the Potency result in assay [9] and in assay [12] was “inactive” each time. The Potency was 68.4 µM (active) in assay [15]; 24.3 µM (active) and 61.1 µM (active) in assay [16]; 3.55 µM (active) and 3.56 µM (active) and 2.24 µM (active) in assay [10]; “inactive and 79.6 µM (active)” in assay [11].

These data come from PubChem BioAssay (Tox21).
